Measurements taken from PubChem BioAssay (NCI).
Compounds without any hit were thinned out: in the full panel of roughly 83,000, 20% have a hit.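 Cells were grown in 96-well plates and exposed to the test compound at a single concentration for 48 hours; results are reported as percent growth, with values below 10 considered active.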 Unmarked numbers belong to inactive results. The source made the active and inactive calls.

Tests used:
Assay in all cases: NCI-60 one-dose screen, 48 h (100 = growth as untreated, 0 = no growth, -100 = all killed)
Details in all cases: 10 µM unless noted
NCI-H23 lung = test system: NCI-H23 lung
NCI-H226 lung = test system: NCI-H226 lung
NCI-H322M lung = test system: NCI-H322M lung
HOP-62 NSCLC = test system: HOP-62 NSCLC
NCI-H460 lung = test system: NCI-H460 lung
HOP-92 NSCLC = test system: HOP-92 NSCLC
NCI-H522 lung = test system: NCI-H522 lung
A549/ATCC NSCLC = test system: A549/ATCC NSCLC
786-0 renal = test system: 786-0 renal
COLO 205 colon = test system: COLO 205 colon
DU-145 prostate = test system: DU-145 prostate
K-562 leukemia = test system: K-562 leukemia
MALME-3M melanoma = test system: MALME-3M melanoma
MDA-MB-231 breast = test system: MDA-MB-231 breast
RXF 393 renal = test system: RXF 393 renal
SF-268 CNS = test system: SF-268 CNS
SF-295 CNS = test system: SF-295 CNS
SF-539 CNS = test system: SF-539 CNS
UACC-257 melanoma = test system: UACC-257 melanoma
M14 melanoma = test system: M14 melanoma

Structure (SMILES)	growth (NCI-H23 lung)	growth (NCI-H226 lung)	growth (NCI-H322M lung)	growth (HOP-62 NSCLC)	growth (NCI-H460 lung)	growth (HOP-92 NSCLC)	growth (NCI-H522 lung)	growth (A549/ATCC NSCLC)	growth (786-0 renal)	growth (COLO 205 colon)	growth (DU-145 prostate)	growth (K-562 leukemia)	growth (MALME-3M melanoma)	growth (MDA-MB-231 breast)	growth (RXF 393 renal)	growth (SF-268 CNS)	growth (SF-295 CNS)	growth (SF-539 CNS)	growth (UACC-257 melanoma)	growth (M14 melanoma)
Cc1cccc[n+]1CCC[n+]1ccccc1C	99.8%	98.4%	109%	84.9%	106%	86%	88.1%	95.7%	84.2%	91.1%	111%	103%	105%	115%	111%	107%	103%	98.9%	111%	89.4%
CCN(CC)CCNC(=O)c1c(C)[nH]c(/C=C2\C(=O)Nc3cc(NC(=O)NC(=O)c4ccc(OC)cc4F)ccc32)c1C	103%	108%	105%	109%	83.7%	94.9%	104%	85.3%	-55.6% (active)	94.7%	97.3%	10.9%	108%	77.8%	66.4%	102%	117%	94.7%	111%	105%
CCOC(=O)c1noc2c1CCc1c-2cn(Cc2ccc(OC)cc2)c1-c1cc(OC)c(OC)c(OC)c1	42.9%	40.8%	52.2%	22.8%	8.9% (active)	63.4%	3.83% (active)	43.5%	34.7%	1.98% (active)	24.5%	7.62% (active)	76.9%	-1.46% (active)	11.7%	41.5%	21.2%	-10.4% (active)	54.3%	3.01% (active)
C=C1C(=O)O[C@H]2[C@H]1CC/C(COC(=O)OC/C1=C/CC[C@@]3(C)O[C@H]3[C@H]3OC(=O)[C@@H](CN(C)C)[C@@H]3CC1)=C\CC[C@@]1(C)O[C@@H]21	47.6%	-49.6% (active)	88%	89.2%	80.1%	-51.8% (active)	-48.5% (active)	73.4%	-49.7% (active)	-43.2% (active)	15.3%	1.85% (active)	-34.7% (active)	-10.4% (active)	-81.5% (active)	63.1%	94.7%	-12.1% (active)	-28% (active)	-22.9% (active)
NCC(=O)NS(=O)(=O)OC[C@H]1O[C@@H](n2cnc3c(N)ncnc32)[C@H](O)[C@@H]1O	5.7% (active)	-54.6% (active)	-1.74% (active)	-32.1% (active)	3.35% (active)	17.3%	-51.6% (active)	9.7% (active)	-7.02% (active)	48.5%	-31.7% (active)	7.38% (active)	-2.82% (active)	2.61% (active)	-36.6% (active)	3.78% (active)	-33.7% (active)	-9.36% (active)	27.4%	-23.1% (active)
Cc1cc2c(cc1C)N(C(=O)CCl)CCN2C(=O)CCl	-57.1% (active)	-19.3% (active)	10.2%	-46.7% (active)	-54.7% (active)	-72.5% (active)	-82.5% (active)	-29.4% (active)	-24.8% (active)	-41.7% (active)	-97.8% (active)	5.44% (active)	-57.3% (active)	-45.9% (active)	-47.1% (active)	-33.4% (active)	11.8%	-85.6% (active)	-67.2% (active)	-12.1% (active)
COc1cc(C(=O)N2CCN(C(=O)c3cc(OC)c(OCc4ccccc4)cc3N)CC2)c(N)cc1OCc1ccccc1	86.8%	122%	99.3%	108%	115%	86.1%	103%	107%	104%	115%	111%	7.24% (active)	91.1%	94.7%	98.6%	108%	102%	104%	98.5%	111%
O=C(Nc1ccc(-n2ccc3c(NC(=O)c4ccccc4)ncnc32)cc1)Nc1cccc(Cl)c1Cl	-13.7% (active)	-37.6% (active)	43.9%	-32% (active)	-48.4% (active)	-21.1% (active)	-31.6% (active)	-69.6% (active)	6.42% (active)	15.9%	1.29% (active)	12.5%	2.21% (active)	-9.33% (active)	-76.1% (active)	-26.8% (active)	-47.9% (active)	-10.4% (active)	12.2%	-6.74% (active)
O=C(Nc1cccc(-n2ccc3c(NC(=O)c4ccccc4)nccc32)c1)Nc1cc(C(F)(F)F)cc(C(F)(F)F)c1	3.76% (active)	26.3%	46%	35.6%	2.99% (active)	-13% (active)	-46.5% (active)	7.57% (active)	13.4%	-36.3% (active)	1.14% (active)	4.23% (active)	26.2%	-10.5% (active)	-19.4% (active)	22.1%	-19.2% (active)	-19.3% (active)	25.2%	-43.8% (active)
CC(C)CCC[C@@H](C)[C@H]1CC[C@H]2[C@@H]3CC=C4N(c5ccccc5)C(=O)CC[C@]4(C)[C@H]3CC[C@]12C	97.2%	99.2%	98.3%	98.8%	111%	60.2%	94.1%	97.4%	93.9%	97.9%	103%	103%	97.8%	111%	103%	99.3%	99%	101%	105%	96.1%
O=C(Nc1ccc(-n2ccc3c(NC(=O)c4ccccc4)nccc32)cc1)Nc1ccc(Cl)c(Cl)c1	42.4%	68%	-5.58% (active)	-58.1% (active)	-65.4% (active)	-6.97% (active)	-58.6% (active)	-75.8% (active)	-84% (active)	-53.4% (active)	-32.6% (active)	-27.3% (active)	-46.9% (active)	-65.2% (active)	-93.9% (active)	1.8% (active)	-67% (active)	-58.6% (active)	-69% (active)	-69.8% (active)
CC(C)C(=O)Nc1nc2c(s1)CCCc1ccn(S(=O)(=O)c3ccccc3)c1-2	86.8%	94%	90%	90.6%	103%	112%	70.5%	82.3%	89.9%	110%	98.8%	73.8%	114%	108%	119%	99.2%	90.6%	100%	93.7%	96.9%
COC(OC)C1(c2ccccc2)NC(=O)NC1=O (stereo not given)	112%	113%	108%	103%	115%	104%	79.8%	95.9%	108%	119%	120%	112%	112%	112%	116%	119%	121%	114%	104%	108%
CCOC(=O)C1=C(N)Oc2cc(OC)ccc2C1c1ccc(F)c(F)c1 (stereo not given)	45.1%	68%	46.8%	37.7%	16.8%	73.6%	-6.42% (active)	42.1%	33.1%	25.2%	37.7%	11.2%	59.3%	47.4%	-9.59% (active)	51.3%	17.7%	17.8%	53.4%	18%
Nc1nccc2c1ccn2-c1cccc(NC(=O)c2ccc(N3CCOCC3)c(C(F)(F)F)c2)c1	16.4%	35.8%	35.3%	24.1%	1.28% (active)	-6.29% (active)	-43% (active)	10.8%	-38.9% (active)	-38.6% (active)	-0.195% (active)	9.79% (active)	39.8%	6.1% (active)	-75.9% (active)	21.8%	-30.9% (active)	3.23% (active)	59.2%	16%
